Data reported in PubChem BioAssay (Tox21).
Several values for one entry are separate records, joined by “and”; a condition that tells them apart may be missing. Equal values may be shown once. Results filed as inconclusive are left out. Where a call stands in place of a potency, no number is given. More than one record can exist for a structure, and the calls need not agree. Activity calls are given as the source filed them. Calls follow the shape of the dose curve; as a rule, active = well fitted cell-killing curve with a large enough effect in the repeat runs; inconclusive = weak or mixed curves, or effect the other way; inactive = flat fitted curve, though single readings scatter.

Experiment: Human pregnane X receptor (PXR) small molecule agonists, qHTS cell viability counter screen (AID 1346977); also: nearly all actives have a fitted effect of over 50% in size
Settings: PXR-Luc HepG2 viability, CellTiter-Fluor, 24 h; series mostly up to 92.4 µM
Description: U.S. Tox21 Program National Center for Advancing Translational Sciences [NCATS] NIH Chemical Genomics Center [NCGC] U.S. Environmental Protection Agency [EPA] National Institutes of Environmental Health Sciences [NIEHS] National Toxicology Program [NTP] U.S. Food and Drug Administration [FDA] Tox21 Assay Overview: The human pregnane X receptor (hPXR) regulates the expression of several drug metabolizing enzymes and induction of these proteins is a major mechanism for developing drug resistance in cancer. One such key enzyme catalyzing the drug metabolism is cytochrome P450 3A4 (CYP3A4). Changes in CYP3A4 expression affect drug metabolism, thereby reducing the therapeutic efficacy and altering toxicological response to a drug and which finally causes adverse drug interaction. To screen Tox21 libraries for compounds that activate hPXR-mediated CYP3A4 gene expression, PXR-Luc HepG2 cells were used. Also cytotoxicity of the compounds was tested in parallel by measuring the cell viability using CellTiter-Fluor assay system in the same wells.
Tox21 Assay Protocol Summary: PXR-Luc HepG2 cells were dispensed at 2,000 per well in 5uL of assay medium containing 5% charcoal-stripped FBS into white solid bottom 1536-well plates (Corning Life Sciences, Corning, NY) using a Multidrop Combi (Thermo Scientific, Waltham, MA) dispenser. The assay plates were incubated at 37 C and 5% CO2 for 5hr, and then 23nL of compounds dissolved in DMSO and positive control were transferred using a Pintool station (Wako, San Diego, CA). The assay plates were incubated at 37C and 5% CO2 for 24hr. For cytotoxicity read, after 23hr incubation at 37C, 1uL CellTiter-Fluor reagent (Promega Corporation, Madison, WI) was added to each well of the assay plates using Flying Reagent Dispenser (FRD, Aurora Discovery, San Diego, CA). After 1hr incubation at 37C and 5% CO2, the fluorescence signal was quantified using a ViewLux plate reader (PerkinElmer, Shelton, CT).
Potency is read from the fitted curve at half-maximal effect.

| SMILES | Potency |
| --- | --- |
| O=[N+]([O-])c1cccc(CCl)c1 | inactive |
| O=C(Cl)OCc1ccccc1 | inactive |
| C[C@H]1CCCC(=O)CCC/C=C/c2cc(O)cc(O)c2C(=O)O1 | 52.5 µM (active) |
| [O-][Br+2]([O-])O | inactive |
| C(COCC1CO1)OCC1CO1 (stereo not given) | inactive |
| CCC1(c2cccc(O)c2)CCCCN(C)C1 (stereo not given) | inactive |
| CCOC(=O)Nc1cccc(OC(=O)Nc2ccccc2)c1 | inactive |
| CC(C)[N+](C)(CCC(C(N)=O)(c1ccccc1)c1ccccc1)C(C)C | inactive |
| CC(C)NCC(O)c1ccc([N+](=O)[O-])cc1 (stereo not given) | inactive |
| CCCN1CCC[C@@H]2Cc3nc(N)ncc3C[C@H]21 | inactive |
| COc1ccc2c(C(=O)c3ccc(Cl)cc3)c(C)n(CC(=O)O)c2c1 | inactive |
| NC(=O)OCCCc1ccccc1 | inactive |
| CN1C(=O)COc2c(C(=O)NC3CN4CCC3CC4)cc(Cl)cc21 (stereo not given) | inactive |
| CCN1CCCC1CNC(=O)C(O)(c1ccccc1)c1ccccc1 (stereo not given) | inactive |
| C=C(Cl)CSC(=S)N(CC)CC | inactive |
| O=C1C2CC=CCC2C(=O)N1SC(Cl)(Cl)Cl (stereo not given) | inactive and 21.3 µM (active) |
| ClCCCCCCCl | inactive |
| BrCC1CO1 (stereo not given) | inactive |
| C=CCCC#N | inactive |
| CCN(CCO)CCO | inactive |

| SMILES | Potency |
| --- | --- |
| CCNP(=S)(OC)O/C(C)=C/C(=O)OC(C)C (stereo not given) | inactive |
| C=CCc1cc(OC)c2c(c1)OCO2 | inactive |
| CCOC1Oc2ccc(OS(C)(=O)=O)cc2C1(C)C (stereo not given) | inactive |
| CC(C)N(Cc1ccccc1)C(=O)C(C)(C)C | inactive |
| CCCCCCCC(=O)Cl | inactive |
| O=c1[nH]c2ccccc2o1 | inactive |
| COc1cc(CC(C)N)cc(OC)c1OC (stereo not given) | inactive |
| CCC(=O)OC1(c2ccccc2)CCN(C)CC1 | inactive |
| CCCOc1nn(C(=O)NS(=O)(=O)c2ccccc2C(=O)OC)c(=O)n1C | inactive |
| O=C(Cl)CCl | inactive |
| C=CC=O | inactive |
| O=C(O)CBr | inactive |
| ClC(Cl)(Cl)Cl | inactive |
| C=C(Cl)CCl | inactive |
| BrCc1ccc(Br)cc1 | inactive |
| C=C(C)[C@H]1CN[C@H](C(=O)O)[C@H]1CC(=O)O | inactive |
| CCCC[N+](=O)[O-] | inactive |
| N#CN=C1SCCN1Cc1ccc(Cl)nc1 | inactive |
| CCNc1nc(NCC)nc(SC)n1 | inactive |
| N[C@@H]1C[C@H]1c1ccccc1 | inactive |
